Reference: PubChem BioAssay (Tox21)
Inconclusive results are not listed. Values without a mark were called inactive. Active and inactive are the calls of the source. No rule for the calls is given here.

Assay: qHTS assay to identify small molecule antagonists of the estrogen related receptor signaling pathway with the pleiotropic PPARgamma coactivator (PGC) from Tox21 10K library (AID 1224841); also: actives are mostly falling curves and most rising ones were filed inactive; nearly all actives have a fitted effect of over 50% in size
Conditions: PGC/ERR reporter cell line, ONE-Glo luciferase, 18 h; series mostly up to 92.4 µM; activity, negative = inhibition: at the top concentration
From the text: U.S. Tox21 Program National Center for Advancing Translational Sciences [NCATS] NIH Chemical Genomics Center [NCGC] U.S. Environmental Protection Agency [EPA] National Institutes of Environmental Health Sciences [NIEHS] National Toxicology Program [NTP] U.S. Food and Drug Administration [FDA] Tox21 Assay Overview: Estrogen related receptors (ERRs), the first orphan nuclear receptors discovered, play an important role in the control of cellular energy metabolism. ERRs are required for high-energy production in response to the environmental challenges. The pleiotropic PPARgamma coactivator (PGC) is a major partner of ERR and a key regulator in energy homeostasis. Together they have been implicated in the etiology of metabolic disorders such as Type 2 diabetes and metabolic syndrome. ERR-alpha was also identified as an adverse marker for breast cancer progression; ERR-alpha-positive tumors have a poor prognosis. To screen and to identify environmental compounds that perturb the ERR and PGC/ERR signaling pathways could provide valuable information for potential therapeutic or preventive measures in the treatment of metabolic disease. For identifying PGC/ERR antagonists, PGC/ERR cell line (provided by NTP) has been used to screen Tox21 10K library.
Tox21 Assay Protocol Summary: The PGC/ERR cells were dispensed at 2,000 cells/5 ul/well in 1536-well white plates using a Multidrop dispenser. After the assay plates were incubated at a 37 C/5% CO2 incubator for 6 hours, 23 nL of compounds dissolved in DMSO, positive and negative controls or DMSO only was transferred to the assay plate by a pin tool. The plates were incubated at 37 C for 18 hours. 4 ul/well of One-Glo reagent was added into the assay plates using a Flying Reagent Dispenser. After 30-minute incubation at room temperature, the luminescence intensity in the plates was measured using a ViewLux plate reader.
% is scaled to controls: 0 for no effect and ±100 for the full control effect; potency is read from the fitted curve at half-maximal effect.

Compound	activity, negative = inhibition	Potency
CCCCCCCCCCCl	13%	
Nc1ncnc2c1ncn2Cc1c(F)cccc1Cl	28.5% [at 42.5 µM]	
CCCCCCCCCCCCCCC	-0.434%	
Nc1[nH]c(=O)ncc1F	-1.36% [at 42.5 µM]	
CCCOCC(C)OCC(C)O (stereo not given)	7.27%	
C[C@H]1O[C@@H](n2cc(F)c(=O)[nH]c2=O)[C@H](O)[C@@H]1O	2.6% [at 42.5 µM]	
CN(C)C(=O)C(CCN1CCC(O)(c2ccc(Cl)cc2)CC1)(c1ccccc1)c1ccccc1	-2.65% [at 42.5 µM]	
Nc1ccn(C2CO[C@H](CO)O2)c(=O)n1 (stereo not given in full)	-1.38% [at 42.5 µM]	
C1COCCO1	-0.515%	
COc1cc(CCC(C)=O)ccc1O	9.56%	
O=c1[nH]c2ccccc2c(=O)n1CCCl	5.32% [at 42.5 µM]	
Nc1nc2c(ncn2CCC(CO)CO)c(=O)[nH]1	-8.26% [at 42.5 µM]	
NCCNC(=O)c1ccc(Cl)cn1	-9.13% [at 42.5 µM]	
CN(C)C(=O)Nc1ccccc1	12.3%	
CCCCCCC(=O)OCC	0.503%	
C=C(C)C1CC=C(C)C(O)C1 (stereo not given)	4%	
C=C(C)[C@@H]1CCC2=CC(=O)C[C@@H](C)[C@]2(C)C1	8.86%	
CCn1c(=O)c2c(nc(/C=C/c3ccc(OC)c(OC)c3)n2C)n(CC)c1=O	-9.78% [at 42.5 µM]	
O=S(=O)(O)c1ccccc1O	3.68%	
Cc1nc(-c2ccc(OCC(C)C)c(C#N)c2)sc1C(=O)O	123% [at 42.5 µM]	

Compound	activity, negative = inhibition	Potency
CNc1ncnc2nc[nH]c12	9.52%	
CC(C)CCCC(C)NCCC(C)C (stereo not given)	-2.1% [at 42.5 µM]	
O=C(O)c1cccc(C(=O)O)n1	4.08%	
N#CC1(O)CCCCC1	3.93%	
CCCCCCOC(=O)CC(CC(=O)OCCCCCC)(OC(=O)CCC)C(=O)OCCCCCC	-4.55%	
C1=C\CC/C=C\CC/C=C\CC/1	-13%	
CC(C)c1ccc2oc3nc(N)c(C(=O)O)cc3c(=O)c2c1	195% [at 42.5 µM]	
CCCCCC[C@@H](CCC)C(=O)O	-20.2% [at 42.5 µM]	
CC(=O)O[C@H](CC(=O)[O-])C[N+](C)(C)C	-10.1%	
Cc1onc(-c2ccccc2)c1-c1ccc(S(N)(=O)=O)cc1		23.7 µM (active)
CCO[Si](CCCN=C=O)(OCC)OCC	-5.14%	
CCCCC1CCCCC(=O)O1 (stereo not given)	7.19%	
CNC(=O)c1c(I)c(NC(=O)CCCCC(=O)Nc2c(I)c(C(=O)O)c(I)c(C(=O)NC)c2I)c(I)c(C(=O)O)c1I	-14.2% [at 42.5 µM]	
CC(C)c1cccc(C(C)C)c1N	-0.707%	
Cc1ccccc1Br	-0.345%	
CC12CCC(CC1=O)C2(C)C (stereo not given)	5.93%	
CCCCCCOC(=O)c1ccccc1O	11.7%	
COc1ccc2cc(C=O)ccc2c1	17% [at 42.5 µM]	
CCC(=O)/C=C/c1ccc(OC)cc1	-10.8%	
c1ccc(CCCc2ccccn2)cc1	99.2%	
